# The panel holds about 83,000 compounds, 20% with a hit somewhere; the sample as a whole holds those more often.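 How to read the values: 0–100, growth inhibition (40 = 60% inhibited); 0, no net growth; -100 to 0, cell death (-40 = 40% of starting cells died; -100 = all dead).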 Unmarked numbers belong to inactive results. Active and inactive are the calls of the source. Rule for the calls: active = growth percent below 10; inactive = the rest.
# Key:
# Test in all cases: NCI-60 one-dose screen, 48 h (100 = growth as untreated, 0 = no growth, -100 = all killed)
# Details in all cases: 10 µM unless noted
# SR leukemia = tested on: SR leukemia
# RPMI-8226 leukemia = tested on: RPMI-8226 leukemia
# OVCAR-5 ovarian = tested on: OVCAR-5 ovarian
# OVCAR-4 ovarian = tested on: OVCAR-4 ovarian
# SK-OV-3 ovarian = tested on: SK-OV-3 ovarian
# IGROV1 ovarian = tested on: IGROV1 ovarian
# OVCAR-3 ovarian = tested on: OVCAR-3 ovarian
# HS 578T breast = tested on: HS 578T breast
# NCI/ADR-RES ovarian = tested on: NCI/ADR-RES ovarian
# T-47D breast = tested on: T-47D breast
# MDA-MB-435 melanoma = tested on: MDA-MB-435 melanoma
# SW-620 colon = tested on: SW-620 colon
# MCF7 breast = tested on: MCF7 breast
# HCT-116 colon = tested on: HCT-116 colon
# HCC-2998 colon = tested on: HCC-2998 colon
# KM12 colon = tested on: KM12 colon
# OVCAR-8 ovarian = tested on: OVCAR-8 ovarian
# BT-549 breast = tested on: BT-549 breast
SMILES,growth (SR leukemia),growth (RPMI-8226 leukemia),growth (OVCAR-5 ovarian),growth (OVCAR-4 ovarian),growth (SK-OV-3 ovarian),growth (IGROV1 ovarian),growth (OVCAR-3 ovarian),growth (HS 578T breast),growth (NCI/ADR-RES ovarian),growth (T-47D breast),growth (MDA-MB-435 melanoma),growth (SW-620 colon),growth (MCF7 breast),growth (HCT-116 colon),growth (HCC-2998 colon),growth (KM12 colon),growth (OVCAR-8 ovarian),growth (BT-549 breast)
O=C(c1ccc(Cl)cc1)c1ccc(Cl)cc1,93.3%,115%,88.7%,92.4%,114%,124%,105%,130%,103%,101%,107%,103%,104%,110%,96.7%,110%,–,–
CC(=O)N1N=C(c2ccc(C(F)(F)F)cc2)CC1c1ccc2c(c1)OCO2 (configuration not stated),89.5%,–,100%,77.8%,104%,67%,110%,97.8%,95.8%,86.2%,78.2%,88.4%,78.6%,45.5%,94.3%,89.2%,101%,93.7%
COc1ccc2[nH]c(=O)c(CNc3ccc(Nc4nccc(-c5ccc(Cl)cc5)n4)cc3)cc2c1,54%,77.6%,103%,99.9%,118%,89.1%,89.3%,101%,92.5%,65.9%,104%,105%,71.8%,91.1%,106%,85.4%,–,104%
CCOC(=O)CNC(=O)C1(NC(=O)CNC(=O)OCc2ccccc2)CCCC1,103%,–,95.1%,106%,104%,117%,142%,125%,105%,107%,95.6%,110%,96.6%,101%,105%,108%,107%,98%
O=C1OC2(c3ccccc31)c1ccccc1-c1ccccc12,41.4%,–,88.4%,82.9%,91.7%,90.6%,93.6%,83.4%,90.8%,90.1%,-26.9% (active),78.4%,52.4%,54.4%,88.4%,51.6%,101%,82.7%
COC(=O)C1(NC(=O)CNC(=O)OCc2ccccc2)CCCC1,100%,–,103%,98.3%,111%,115%,149%,131%,111%,113%,106%,104%,93.9%,99.9%,108%,108%,106%,99.1%
Nc1ccccc1-c1ccn[nH]1,99.7%,–,83%,94.7%,92.1%,84.2%,91.6%,100%,105%,93.5%,93.2%,96.7%,100%,92.7%,97.2%,82.3%,103%,91.2%
N#CC1c2ccccc2C=CN1C(=O)N(c1ccccc1)c1ccccc1 (configuration not stated),1.1% (active),–,107%,77%,110%,13.5%,-34.3% (active),52.9%,96.2%,-1.33% (active),58.7%,21.8%,49.9%,26.5%,96.8%,102%,76%,74.1%
CC[N+](CCCCCCCCCC[N+](CC)(c1ccccn1)c1ccccn1)(c1ccccn1)c1ccccn1,-19.8% (active),–,24.1%,20.5%,8.24% (active),-35.2% (active),3.49% (active),28.5%,63.6%,13.8%,-15.1% (active),10.1%,7.81% (active),9.06% (active),13.3%,5.01% (active),7.02% (active),19.1%
CCSc1ncc(Br)c(Sc2nc(N)nc3nc[nH]c23)n1,19.4%,26.1%,72.3%,58.4%,18.5%,89.4%,75.2%,89.9%,33.4%,29.9%,37.7%,91.4%,47%,36.8%,41.4%,79%,–,65.3%
OCCN1CCN(CCCN2c3ccccc3Sc3ccc(C(F)(F)F)cc32)CC1,-42.9% (active),18.8%,–,62.5%,73.8%,24.5%,53.4%,24.6%,46.8%,54.5%,-46.1% (active),-31.2% (active),–,2.28% (active),-83.2% (active),9.9% (active),–,53%
Cc1onc(-c2ccccc2Cl)c1C(=O)N[C@@H]1C(=O)N2[C@@H]1SC(C)(C)[C@@H]2C(=O)O,91.6%,–,115%,110%,104%,101%,118%,114%,109%,98.1%,107%,110%,101%,101%,99.6%,108%,106%,100%
CC(=O)Nc1c(Cl)cc2c(c1Cl)Cc1cc([N+](=O)[O-])ccc1-2,70%,–,117%,81.2%,84.4%,117%,72%,34.6%,94.8%,53.4%,81%,81.5%,27.8%,72.6%,87.4%,78.2%,77.7%,84.4%
CC(C)=CCNc1ncnc2c1ncn2C1OC(COP(=O)(O)O)C(O)C1O (configuration not stated),-15.2% (active),109%,74.5%,85.4%,12.9%,54.6%,0.0655% (active),63.8%,39.1%,3.18% (active),56.7%,37.6%,16.5%,19.2%,69.6%,69.6%,–,2.41% (active)
COC(=O)CC1=C(c2ccc([N+](=O)[O-])cc2)CCC1=O,104%,–,105%,110%,99.1%,127%,121%,114%,109%,101%,105%,101%,104%,112%,109%,107%,104%,110%
Cc1ccc(C(NC(=O)c2ccccc2)c2ccc3cccnc3c2O)cc1 (configuration not stated),11%,14.9%,44.8%,19.8%,19.3%,17.1%,31.5%,69.5%,14%,25.1%,30%,31.3%,24.8%,22.8%,30.7%,26.5%,–,25.5%
O=[N+]([O-])c1ccc(N=Nc2c(Cl)cc(O)cc2Cl)cc1,3.27% (active),–,25.3%,12.1%,13.3%,6.67% (active),-25.3% (active),-20% (active),-19.7% (active),4.24% (active),-24.4% (active),-10% (active),1.11% (active),-57.2% (active),5.82% (active),-39.8% (active),6.5% (active),-33.6% (active)
O=C1N=C(N2CCOCC2)S/C1=C\c1cn(-c2ccccc2)nc1-c1ccccc1,71.5%,–,109%,25.1%,83.3%,79.9%,58%,57.4%,60.2%,62.4%,65.3%,98.8%,81.5%,64.4%,100%,96.4%,69.9%,–

# Reference: PubChem BioAssay (NCI)
